Data on one sequence can be found in paper PMC7862700, “An all-to-all approach to the identification of sequence-specific readers for epigenetic DNA modifications on cytosine”.

Holding throughout (assay): DAPPL (digital affinity profiling via proximity ligation, sequencing); 10 mM Tris-HCl pH 7.5, 50 mM NaCl, 1 mM DTT, 4% glycerol, room temperature, 30 min; GST-TFs on glutathione beads, 16-mer random dsDNA library, 0.1% formaldehyde crosslink after washing; high values mean tight binding
Holding throughout (settings): protein: recombinant; tags: N-terminal GST; dsDNA, one strand shown

One test addresses T1, FLI1 (Homo sapiens, UniProt Q01543 1-452).
T1 sequence: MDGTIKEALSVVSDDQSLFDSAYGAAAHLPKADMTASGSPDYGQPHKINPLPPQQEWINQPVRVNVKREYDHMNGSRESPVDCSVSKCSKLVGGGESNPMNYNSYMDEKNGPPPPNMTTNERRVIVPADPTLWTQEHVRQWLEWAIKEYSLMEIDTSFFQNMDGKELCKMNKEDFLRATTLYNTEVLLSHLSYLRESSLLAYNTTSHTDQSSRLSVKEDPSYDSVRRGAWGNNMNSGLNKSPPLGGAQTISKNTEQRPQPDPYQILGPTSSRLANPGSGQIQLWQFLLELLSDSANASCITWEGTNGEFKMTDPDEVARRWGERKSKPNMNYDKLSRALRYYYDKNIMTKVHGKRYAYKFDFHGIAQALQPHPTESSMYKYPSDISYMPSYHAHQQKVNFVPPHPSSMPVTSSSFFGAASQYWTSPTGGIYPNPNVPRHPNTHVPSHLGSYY
The method, boiled down:
(§1)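 A tag-only sample was pooled with DNA-barcoded human transcription factors that had been expressed in yeast as GST fusions and captured on glutathione beads. The pools were incubated for 30 min at room temperature with 200 nmole of a random double-stranded 16-mer DNA library in Tris/NaCl/DTT/glycerol buffer, then washed, crosslinked with 0.1% formaldehyde, proximity-ligated (BsaI/T4 ligase, 1 h, 37 °C), PCR-amplified and sequenced on an Illumina NextSeq500. Binding signal is each hexamer's read frequency for a factor divided by its frequency for the tag-only sample.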

In the next test the target is T2, ELK1 (Homo sapiens, UniProt P19419 1-428).
T2 sequence: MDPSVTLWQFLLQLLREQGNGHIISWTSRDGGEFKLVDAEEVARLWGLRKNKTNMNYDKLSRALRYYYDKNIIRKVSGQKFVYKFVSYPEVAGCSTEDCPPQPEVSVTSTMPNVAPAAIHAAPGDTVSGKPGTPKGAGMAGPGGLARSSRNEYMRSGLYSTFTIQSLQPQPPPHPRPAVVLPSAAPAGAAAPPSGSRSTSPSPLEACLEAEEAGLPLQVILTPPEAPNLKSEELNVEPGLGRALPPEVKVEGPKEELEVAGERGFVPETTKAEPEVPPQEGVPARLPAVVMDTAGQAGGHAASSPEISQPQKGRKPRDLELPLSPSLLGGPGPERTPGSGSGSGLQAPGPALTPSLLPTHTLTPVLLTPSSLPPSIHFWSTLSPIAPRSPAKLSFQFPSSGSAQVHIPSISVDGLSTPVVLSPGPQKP
Summed up: as §1

A further test deals with T3, ERG (Homo sapiens, UniProt P11308 1-479).
T3 sequence: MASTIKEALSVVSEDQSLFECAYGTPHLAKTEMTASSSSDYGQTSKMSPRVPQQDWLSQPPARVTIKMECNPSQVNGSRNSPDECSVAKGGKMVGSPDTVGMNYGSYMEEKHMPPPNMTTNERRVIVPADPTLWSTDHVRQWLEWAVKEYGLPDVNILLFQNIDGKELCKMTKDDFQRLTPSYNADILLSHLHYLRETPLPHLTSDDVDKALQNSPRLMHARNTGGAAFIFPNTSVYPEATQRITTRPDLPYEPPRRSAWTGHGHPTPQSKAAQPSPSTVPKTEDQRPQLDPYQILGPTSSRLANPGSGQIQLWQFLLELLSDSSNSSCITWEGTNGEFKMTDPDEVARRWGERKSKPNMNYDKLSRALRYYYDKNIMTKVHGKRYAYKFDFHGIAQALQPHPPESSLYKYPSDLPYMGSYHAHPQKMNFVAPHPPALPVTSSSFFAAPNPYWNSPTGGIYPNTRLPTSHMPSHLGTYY
The method, boiled down:
as §1

For another test, the target named is T4, EHF (Homo sapiens, UniProt Q9NZC4 1-300).
T4 sequence: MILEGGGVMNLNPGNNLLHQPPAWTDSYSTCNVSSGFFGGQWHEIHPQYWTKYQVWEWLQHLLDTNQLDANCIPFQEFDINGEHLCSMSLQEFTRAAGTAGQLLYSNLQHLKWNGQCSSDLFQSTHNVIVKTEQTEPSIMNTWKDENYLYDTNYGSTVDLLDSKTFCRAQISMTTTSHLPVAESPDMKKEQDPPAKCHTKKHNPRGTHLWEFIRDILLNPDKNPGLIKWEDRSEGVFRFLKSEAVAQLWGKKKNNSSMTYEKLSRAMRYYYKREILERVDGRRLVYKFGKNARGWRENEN
Summed up:
as §1

A further test concerns the target SPI1 (Homo sapiens, UniProt P17947 1-270). Summed up: as §1
In another test the target is SPIB (Homo sapiens, UniProt Q01892 1-262). The method, boiled down: as §1
Sequence of SPIB (Q01892 whole entry): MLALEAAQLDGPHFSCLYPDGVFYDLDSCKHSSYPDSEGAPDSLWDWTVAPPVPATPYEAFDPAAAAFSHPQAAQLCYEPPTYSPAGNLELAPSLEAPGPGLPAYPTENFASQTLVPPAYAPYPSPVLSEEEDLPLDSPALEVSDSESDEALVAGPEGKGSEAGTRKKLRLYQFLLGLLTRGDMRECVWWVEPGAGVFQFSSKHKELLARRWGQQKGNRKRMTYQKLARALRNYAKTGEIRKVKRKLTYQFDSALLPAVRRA
The target of the next test is T5, FEV (Homo sapiens, UniProt Q99581 1-238).
T5 sequence: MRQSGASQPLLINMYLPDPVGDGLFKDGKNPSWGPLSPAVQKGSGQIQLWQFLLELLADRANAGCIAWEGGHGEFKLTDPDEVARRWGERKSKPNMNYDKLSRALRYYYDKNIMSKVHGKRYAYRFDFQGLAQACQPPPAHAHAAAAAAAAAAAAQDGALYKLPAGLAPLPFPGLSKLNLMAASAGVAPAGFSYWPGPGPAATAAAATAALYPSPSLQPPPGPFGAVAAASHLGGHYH
Summed up:
as §1

The target of another test is ETV5 (Homo sapiens, UniProt P41161 1-510). The method, boiled down:
as §1

A further test addresses T6, SPIC (Homo sapiens, UniProt Q8N5J4 1-248).
T6 sequence: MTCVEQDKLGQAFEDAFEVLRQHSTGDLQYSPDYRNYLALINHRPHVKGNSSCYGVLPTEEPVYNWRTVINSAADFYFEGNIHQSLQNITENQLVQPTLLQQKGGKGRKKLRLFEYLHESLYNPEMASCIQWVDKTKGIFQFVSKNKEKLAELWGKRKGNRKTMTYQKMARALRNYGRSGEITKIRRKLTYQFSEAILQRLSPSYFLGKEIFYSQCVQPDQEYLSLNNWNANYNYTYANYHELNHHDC
The method, boiled down: as §1

Another test addresses ELF4 (Homo sapiens, UniProt Q99607 1-663). The method, boiled down:
as §1

In the next test the target is ETV1 (Homo sapiens, UniProt P50549 1-477). The method, boiled down: as §1
Sequence of ETV1 (P50549 whole entry): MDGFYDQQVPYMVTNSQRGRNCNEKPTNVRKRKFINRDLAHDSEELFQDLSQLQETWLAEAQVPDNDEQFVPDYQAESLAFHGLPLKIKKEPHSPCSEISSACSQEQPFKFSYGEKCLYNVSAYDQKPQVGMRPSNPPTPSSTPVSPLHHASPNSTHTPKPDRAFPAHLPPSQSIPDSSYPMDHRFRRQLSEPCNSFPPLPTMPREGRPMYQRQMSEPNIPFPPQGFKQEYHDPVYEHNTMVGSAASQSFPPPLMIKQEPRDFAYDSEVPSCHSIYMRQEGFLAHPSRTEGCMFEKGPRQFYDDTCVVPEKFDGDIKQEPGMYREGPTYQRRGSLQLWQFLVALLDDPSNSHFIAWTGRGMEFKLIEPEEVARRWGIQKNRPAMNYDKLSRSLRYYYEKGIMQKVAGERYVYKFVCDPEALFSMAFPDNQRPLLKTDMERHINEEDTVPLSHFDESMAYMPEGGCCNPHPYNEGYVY
In the next test the target is T7, ETV3L (Homo sapiens, UniProt Q6ZN32 1-361).
T7 sequence: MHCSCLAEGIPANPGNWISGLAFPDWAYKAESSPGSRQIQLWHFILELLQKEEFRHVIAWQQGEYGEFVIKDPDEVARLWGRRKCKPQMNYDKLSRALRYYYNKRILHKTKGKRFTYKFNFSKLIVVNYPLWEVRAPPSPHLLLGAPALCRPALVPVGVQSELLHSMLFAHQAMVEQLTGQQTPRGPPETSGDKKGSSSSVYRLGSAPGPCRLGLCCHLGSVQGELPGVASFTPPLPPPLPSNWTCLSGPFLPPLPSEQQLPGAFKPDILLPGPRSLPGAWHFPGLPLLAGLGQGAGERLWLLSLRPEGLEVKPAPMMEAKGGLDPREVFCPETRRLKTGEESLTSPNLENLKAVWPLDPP
Summed up:
as §1

The target of another test is T8, ELF5 (Homo sapiens, UniProt Q9UKW6-2 1-255).
T8 sequence: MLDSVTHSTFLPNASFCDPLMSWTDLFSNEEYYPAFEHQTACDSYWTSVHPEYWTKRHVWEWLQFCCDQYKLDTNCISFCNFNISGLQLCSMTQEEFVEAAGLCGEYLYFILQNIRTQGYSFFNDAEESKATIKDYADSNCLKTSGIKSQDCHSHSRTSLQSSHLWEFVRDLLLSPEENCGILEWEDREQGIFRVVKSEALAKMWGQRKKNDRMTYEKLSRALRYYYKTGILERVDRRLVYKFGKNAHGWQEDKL
The method, boiled down: as §1

The target of another test is T9, ETV3 (Homo sapiens, UniProt P41162-2 1-143).
T9 sequence: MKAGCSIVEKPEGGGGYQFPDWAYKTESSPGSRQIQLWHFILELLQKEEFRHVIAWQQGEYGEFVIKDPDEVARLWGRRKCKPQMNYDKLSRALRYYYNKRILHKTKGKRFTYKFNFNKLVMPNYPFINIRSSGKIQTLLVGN
Summed up:
as §1

A further test addresses ETV6 (Homo sapiens, UniProt P41212 1-452). Summed up:
as §1

Sequence of ETV6 (P41212 whole entry): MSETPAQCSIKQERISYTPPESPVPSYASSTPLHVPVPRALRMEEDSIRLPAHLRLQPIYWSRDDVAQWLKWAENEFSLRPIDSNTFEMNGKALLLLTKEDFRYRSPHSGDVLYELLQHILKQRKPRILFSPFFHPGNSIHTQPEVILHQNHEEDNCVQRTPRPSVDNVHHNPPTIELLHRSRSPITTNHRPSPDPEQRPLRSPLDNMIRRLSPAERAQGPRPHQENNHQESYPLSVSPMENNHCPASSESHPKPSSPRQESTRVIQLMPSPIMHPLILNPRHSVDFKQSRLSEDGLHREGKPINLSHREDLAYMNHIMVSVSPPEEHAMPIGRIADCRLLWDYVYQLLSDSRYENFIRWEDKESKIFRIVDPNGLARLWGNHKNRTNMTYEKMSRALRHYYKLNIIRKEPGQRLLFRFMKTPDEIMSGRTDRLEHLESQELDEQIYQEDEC
Sequence of ELF4 (Q99607 whole entry): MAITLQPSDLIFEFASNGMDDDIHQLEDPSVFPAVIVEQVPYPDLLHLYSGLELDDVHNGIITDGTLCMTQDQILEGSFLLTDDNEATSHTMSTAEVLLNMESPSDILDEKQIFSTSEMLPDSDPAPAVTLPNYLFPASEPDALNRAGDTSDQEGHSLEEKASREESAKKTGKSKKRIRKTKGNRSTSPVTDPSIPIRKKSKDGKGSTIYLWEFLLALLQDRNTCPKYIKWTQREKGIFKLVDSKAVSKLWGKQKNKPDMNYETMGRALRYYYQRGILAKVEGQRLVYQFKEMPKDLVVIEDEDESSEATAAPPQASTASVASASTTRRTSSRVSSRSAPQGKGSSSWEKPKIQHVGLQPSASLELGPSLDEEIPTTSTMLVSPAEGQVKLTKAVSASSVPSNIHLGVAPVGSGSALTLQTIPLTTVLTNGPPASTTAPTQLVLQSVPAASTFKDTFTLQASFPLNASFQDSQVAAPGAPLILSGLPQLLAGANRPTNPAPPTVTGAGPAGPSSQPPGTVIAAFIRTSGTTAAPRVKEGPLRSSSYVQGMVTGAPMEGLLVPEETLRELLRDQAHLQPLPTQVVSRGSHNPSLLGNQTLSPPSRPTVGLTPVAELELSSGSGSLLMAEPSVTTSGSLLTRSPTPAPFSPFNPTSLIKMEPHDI
Sequence of ETV5 (P41161 whole entry): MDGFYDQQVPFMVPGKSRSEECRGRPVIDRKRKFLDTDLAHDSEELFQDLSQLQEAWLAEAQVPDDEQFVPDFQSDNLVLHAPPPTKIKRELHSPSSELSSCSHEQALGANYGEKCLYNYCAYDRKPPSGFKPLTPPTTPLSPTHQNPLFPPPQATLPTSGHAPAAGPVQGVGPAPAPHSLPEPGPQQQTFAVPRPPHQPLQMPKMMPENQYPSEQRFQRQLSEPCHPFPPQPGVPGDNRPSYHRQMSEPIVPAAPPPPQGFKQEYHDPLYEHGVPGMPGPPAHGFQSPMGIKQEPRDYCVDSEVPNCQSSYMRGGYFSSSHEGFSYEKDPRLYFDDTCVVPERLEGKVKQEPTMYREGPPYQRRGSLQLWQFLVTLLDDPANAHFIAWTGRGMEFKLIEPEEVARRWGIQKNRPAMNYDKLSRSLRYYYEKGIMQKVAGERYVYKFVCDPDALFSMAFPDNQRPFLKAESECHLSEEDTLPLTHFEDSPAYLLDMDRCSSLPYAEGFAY

In the case of AGTGAC, the binding signal with FLI1 was 1.07 fold enrichment (6-mer frequency, TF over GST control); in the test with ELK1, 1 fold enrichment (6-mer frequency, TF over GST control); in the test with ERG, 1.1 fold enrichment (6-mer frequency, TF over GST control); with EHF, 1.08 fold enrichment (6-mer frequency, TF over GST control); with SPI1 it was 1.33 fold enrichment (6-mer frequency, TF over GST control); with SPIB, 1.04 fold enrichment (6-mer frequency, TF over GST control). Also, the binding signal with FEV was 1.11 fold enrichment (6-mer frequency, TF over GST control); with ETV5 it was 1.05 fold enrichment (6-mer frequency, TF over GST control); in the test with SPIC, 1.04 fold enrichment (6-mer frequency, TF over GST control); in the test with ELF4 it was 1.05 fold enrichment (6-mer frequency, TF over GST control); with ETV1, 1.03 fold enrichment (6-mer frequency, TF over GST control); with ETV3L it was 1.1 fold enrichment (6-mer frequency, TF over GST control). The binding signal with ELF5 is 1.11 fold enrichment (6-mer frequency, TF over GST control); with ETV3, 1.1 fold enrichment (6-mer frequency, TF over GST control); with ETV6, 1.11 fold enrichment (6-mer frequency, TF over GST control).
